Sampled rows, rich in hits. Any-hit rate of the full collection: about 2.4%.
PfG6PD inh – PfG6PD enzyme inhibitors, primary screen, biochemical, fluorescence intensity, uHTS; glucose-6-phosphate dehydrogenase-6-phosphogluconolactonase (Plasmodium falciparum 3D7); PfGluPho enzyme, NADPH resazurin-diaphorase fluorescence; inhibition, % at 20 µM; 350,000 compounds, 0.78% hits;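 active means inhibition reaching at least a set limit at 20 µM in the primary screen, cut at about 59% in these data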;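 further: 0% = DMSO wells with substrate and 100% = DMSO wells lacking glucose-6-phosphate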
Yeast superoxide – reduction of superoxide in aged yeast, primary screen, HTS; S. cerevisiae aged cells, superoxide DHE fluorescence; hits give low values; superoxide response (% of plate mean), % at 10 µM; 330,000 compounds, 0.18% hits;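 active means superoxide response under a set limit, about three screen SD below normal, cut at about 65% in these data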;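 further: yeast aged for seven days with compound at 30 °C before DHE staining; 100% = average MFI of all compound-treated wells on the plate with controls excluded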
APOBEC3A inh – APOBEC3A ssDNA deaminase inhibitors, primary screen, selectivity assay for APOBEC3G inhibitor project, biochemical, FAM/TAMRA oligo cleavage fluorescence. DNA dC->dU-editing enzyme APOBEC-3A (Homo sapiens), P31941. recombinant A3A, FAM/TAMRA ssDNA deamination fluorescence. inhibition, % at 20 µM. 330,000 compounds, 0.41% hits;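 active means at least 40% inhibition at 20 µM here, with at most 30% in a related deaminase screen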;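 further: plate controls were A3A with DMSO for no effect and wells lacking A3A enzyme for full effect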
Target sequence (P31941 whole entry, looked up): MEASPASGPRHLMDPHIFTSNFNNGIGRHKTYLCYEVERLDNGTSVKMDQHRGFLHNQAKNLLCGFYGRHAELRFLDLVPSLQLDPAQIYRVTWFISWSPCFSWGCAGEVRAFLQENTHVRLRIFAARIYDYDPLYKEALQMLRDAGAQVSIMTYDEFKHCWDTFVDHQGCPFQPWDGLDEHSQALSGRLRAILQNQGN
PfM18AAP inh – PfM18AAP inhibitors, malaria aminopeptidase, primary screen, biochemical, QFRET, recombinant enzyme | 290,000 compounds, 1.2% hits | inhibition, % at 7.35 µM | H-Glu-NHMec fluorogenic cleavage | M18 aspartyl aminopeptidase (Plasmodium falciparum 3D7);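 active means inhibition above the campaign mean inhibition over all tested compounds plus 3 SD, cut at about 28% in these data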;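 further: 0% = plate median of test compound wells and 100% = 2 mM ZnCl2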
A3G deaminase – APOBEC3G DNA deaminase inhibitors, primary screen, biochemical, fluorescence, single-stranded DNA substrate, uHTS. DNA dC->dU-editing enzyme APOBEC-3G (Homo sapiens), Q9HC16. recombinant A3G, ssDNA deamination FAM/TAMRA fluorescence. inhibition, % at 20 µM. 330,000 compounds, 0.28% hits. AID 493012, 2011;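 active means inhibition of at least 40% at 20 µM, with no more than 30% in the related APOBEC3A deaminase screen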;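 further: plate controls were DMSO wells with A3G for no effect and wells lacking A3G enzyme for full effect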
Target sequence (Q9HC16 whole entry, looked up): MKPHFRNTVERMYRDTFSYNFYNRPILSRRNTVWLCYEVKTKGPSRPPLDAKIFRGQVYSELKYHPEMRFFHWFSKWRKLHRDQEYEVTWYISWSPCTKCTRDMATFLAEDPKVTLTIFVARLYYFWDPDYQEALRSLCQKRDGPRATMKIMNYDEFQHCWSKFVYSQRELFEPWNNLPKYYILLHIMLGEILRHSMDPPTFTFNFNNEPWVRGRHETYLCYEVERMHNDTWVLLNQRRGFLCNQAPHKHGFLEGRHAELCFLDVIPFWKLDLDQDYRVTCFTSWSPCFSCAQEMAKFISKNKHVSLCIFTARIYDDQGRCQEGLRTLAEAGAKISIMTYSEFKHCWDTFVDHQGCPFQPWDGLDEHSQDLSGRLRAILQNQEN
Numbers without * were called inactive; . = no result given.

SMILES	PfG6PD inh	Yeast superoxide	APOBEC3A inh	PfM18AAP inh	A3G deaminase
O=C(CSc1ncn[nH]1)c1ccco1	17.7	99.5	-1.9	23.4	-5.5
Cc1cccc(N2CSC3=C(C#N)C(c4ccc(C)o4)CC(=O)N3C2)c1 (stereo unspecified)	.	71.9	35.8	33.2*	66.2
COc1ccc(/C=N/N=C/c2ccc(OC)c(OC)c2)cc1OC	-0.5	101.4	-1.4	-4.3	-6.2
CC(C)Oc1ccc(S(=O)(=O)N2CCOCC2)cc1NC(=O)CC1CCCC1	-7.3	82.4	-1.4	.	-1.6
O=C1CSC(=S)N1/N=C/c1ccc(O)c(O)c1O	78.6*	91.7	49.8	68.2*	70.6
COc1ccc(CCNC(=O)c2cc3c(=O)n(C)c4ccccc4c3n2C)c(OC)c1	31.4	61.3*	-1.7	-2.5	-0.2
CCC/C=N/Nc1nc2ccccc2s1	17.8	98.7	-3.7	35.3*	-8.6
CCOc1cc(C2C3=C(CC(C)(C)CC3=O)N(CCCOC)C3=C2C(=O)CC(C)(C)C3)ccc1O	7.6	102.6	-1.4	31.2*	-2.0
CC(C)(C)S(=O)(=O)N1Cc2cc(CO)cc(CCO)c2[C@@H]1CCO	12.1	.	.	.	.
CC(=O)Oc1ccc(C(=O)Nn2cnnc2)cc1	-1.2	82.2	-1.3	15.4	-5.6
NC(=O)CC(NC(=O)c1ccccc1)c1ccc(NCCN2CCCCC2)c([N+](=O)[O-])c1 (stereo unspecified)	16.1	97.5	2.6	2.1	-9.6
COc1ccccc1OCC(=O)n1cc(C(=O)c2cc(Cl)cc(Cl)c2O)cn1	-0.2	104.2	3.5	33.0*	-6.7
S=C(NCCCN1CCOCC1)NC1CCCC1	14.2	104.7	-1.1	-5.2	-5.0
Cc1cc(C)cc(C(=O)Nn2cnnc2)c1	-11.8	95.5	-4.5	31.4*	-5.3
COc1ccc(-c2c(-c3ccccc3OC)oc3ccccc23)cn1	27.1	95.3	-3.3	.	-8.3
CC(C)(CCC(=S)N1CCOCC1)C1CCCCC1	55.0	99.9	-4.1	30.2*	12.5
O=C(CS(=O)(=O)c1ccccc1)c1cc2cc(F)ccc2oc1=O	-14.7	105.6	-3.8	28.5*	3.3
CC(C)(CO)CNC1CCCN(C2Cc3ccccc3C2)C1 (stereo unspecified)	5.1	117.2	-1.7	0.6	-2.1
O=C1CSC(=S)N1N1C(=O)c2cccc([N+](=O)[O-])c2C1=O	.	89.8	46.2	43.3*	30.3
COC(=O)c1c(NC(=O)c2ccccc2C(=O)O)sc2c1CCCC2	-31.1	.	.	.	.
Cc1ccc(NC(=S)NNC(=O)Nc2ccccc2)cc1	16.1	88.2	4.1	41.8*	0.0
Cc1ccccc1NC1=C/C(=N\S(=O)(=O)c2cccs2)c2ccccc2C1=O	99.3*	104.4	0.7	-1.8	-5.7
CCN(CC)C(=O)[C@H]1C[C@H](CC(=O)NCCCOC)C(=O)N2CCc3c([nH]c4cc(CCC(=O)N(C)C)ccc34)[C@]12C	9.8	95.3	0.9	.	0.5
Cc1[nH]n(-c2ccccc2)c(=O)c1C(C[N+](=O)[O-])c1ccc(F)cc1 (stereo unspecified)	15.4	109.8	-2.6	29.7*	-7.5
COc1ccc(NCc2cc3ccccc3[nH]c2=O)cc1	25.1	106.2	-3.5	17.6	-1.9
SMILES	PfG6PD inh	Yeast superoxide	APOBEC3A inh	PfM18AAP inh	A3G deaminase
COc1cc(C2Nc3cccc4cccc(c34)N2)cc(OC)c1OC(C)=O	12.2	100.7	12.7	5.3	18.7
CC(C)(C)c1ccc(/C=N/N2C(=O)CSC2=S)cc1	-6.4	102.8	-1.5	30.8*	-4.1
Oc1ccc(/C=N/NC(=S)N2CCOCC2)cc1	10.8	126.9	-3.5	32.8*	-12.9
CCOC(=O)NC1(NCc2ccccc2)Oc2ccccc2O1	24.6	84.1	-4.0	54.2*	-3.8
C=C1c2ccccc2NC(=S)N1Cc1ccc2c(c1)OCO2	7.7	93.9	-2.7	31.6*	-3.7
NS(=O)(=O)c1ccc(CCNC(=O)c2cc([N+](=O)[O-])ccc2N2CCCCC2)cc1	10.6	99.8	1.0	-8.0	-5.7
NC(=O)c1ccc(-c2nnc(Nc3ccc(S(N)(=O)=O)cc3)c3ccccc23)cc1	14.2	77.8	-2.8	-11.0	-4.9
COc1cc(S(=O)(=O)N2CCCC2)c(C)cc1C	-6.9	110.0	-1.2	4.4	-7.6
COc1ccc2c(C)cc(SCC(=O)NC3CCCC3)nc2c1	11.1	97.4	-3.7	.	-8.6
Cc1cccn2c(=O)c3cc(C(=O)NC4CCCC4)c(=N)n(CCc4ccccc4)c3nc12	9.3	90.4	-5.8	1.1	-1.0
O=C(O)c1ccc(N/N=C/c2ccc(-c3ccc(Br)cc3)o2)cc1	-8.7	85.8	-3.3	7.3	-8.3
O=C(COc1cccc2ccccc12)NNC(=O)CSCCO	-18.3	105.8	.	30.8*	.
CCN(CC)S(=O)(=O)c1ccc(N/N=C/c2ccc(O)cc2O)nc1	-9.8	102.1	-6.3	36.5*	-6.6
CCOc1ccccc1C(=O)NC(C(=O)NCCc1ccccn1)C(C)C (stereo unspecified)	-1.4	79.4	-0.6	.	-1.5
Cc1ccc(C(=O)N2CCN(S(=O)(=O)N3CCCCC3)CC2)cc1	-15.0	99.2	-2.6	-1.4	-5.1
CCC(C)(C)c1ccc(Oc2cccc(C(=O)O)c2)cc1	-53.5	94.5	-2.2	6.1	-5.3
COc1cc(N)c2ncccc2c1Br	57.3	.	.	.	.
O=c1c(O)cccc2cc(O)c(O)c(O)c12	-4.5	87.2	95.8	47.9*	88.5
O=C(O)c1cccc(-n2c(O)c(C=C3N=c4ccccc4=N3)sc2=S)c1	7.3	135.6	-3.6	30.9*	-6.8
O=C(NC(=S)NNS(=O)(=O)c1ccccc1)c1cccnc1	-7.5	83.0	-1.0	31.2*	-2.7
Cc1ccc(-c2noc(CCC(=O)Nc3cccc(C(=O)NC4CC4)c3)n2)cc1	-3.6	.	.	.	.
COc1ccc(-c2csc(NC(=O)CS(=O)(=O)c3ccc(F)cc3)n2)cc1OC	28.1	96.4	-3.1	.	-12.4
CCOc1ccccc1/C=N/Nc1ccc(Cl)nn1	-2.4	99.3	0.7	7.0	-6.7
O=C1c2ccccc2C(=O)N1C1C(=O)N2CCSC12C(=O)OCc1ccccc1 (stereo unspecified)	-8.8	.	.	.	.
CCOc1ccc(S(=O)(=O)Nc2cc(Sc3ncn[nH]3)c3oc(=O)sc3c2)cc1	.	113.2	-4.2	29.1*	4.8
Cc1cc(C(=O)Nc2ncn(Cc3ccc(F)cc3)n2)ccc1[N+](=O)[O-]	3.9	105.1	2.4	30.9*	2.1
O=C(NN=Cc1ccc2c(c1)OCO2)NN=Cc1ccc2c(c1)OCO2	-1.5	.	.	.	.
